# Bioassay records: PubChem BioAssay, National Center for Advancing Translational Sciences (NCATS)
# KB-3-1 cytotox = KB-3-1 parental cell cytotoxicity; KB-3-1 viability, CellTiter-Glo ATP luminescence, 72 h; Potency, µM (doses to about 46.1 µM), usual class: cytotoxic; 1.4% of 400,000 active; AID 1347075; note: potency is the fitted concentration of half-maximal effect; % is set by controls: 0 for no effect and ±100 for the full control effect; nearly all actives have a fitted effect of over 60% in size
#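 Multi-concentration cytotoxicity screen in KB-3-1 cells grown in DMEM lacking phenol red with 10% FBS. After 72 h at 37 °C with compound, ATP-dependent luminescence was recorded.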
# SW480 rerep = inducers of DNA re-replication in SW480 colon cancer cells; SW480 DNA re-replication, Hoechst DNA content imaging, 48 h; 1.8% of 340,000 active; Potency, µM (top dose mostly 46.1 µM), without a hit: at the top dose re-replication activation, actives largely listed as activators; note: potency is the fitted concentration of half-maximal effect; % of control where 0% means no effect; nearly all actives have a fitted effect of over 55% in size
#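 250 cells/well; 23 nL cpd via pin tool; 48 hr, 37 C, 5% CO2; Hoechst 40 min; imager read of total nuclear intensity, ex 405/em 500-530 nm.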
# KB-V1 cytotox = kills drug-selected multidrug resistant KB-V1 cells | AID 1347076 | KB-V1 MDR cells viability, CellTiter-Glo, 72 h | Potency, µM (titrated, usually from 46.1 µM), most hits filed as cytotoxic | 3.4% of 400,000 active; note: potency is the fitted concentration of half-maximal effect; % is set by controls: 0 for no effect and ±100 for the full control effect; nearly all actives have a fitted effect of over 60% in size
#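 KB-V1, DMEM (no phenol red) + 10% FBS; cpd pin-transferred, titration series; 72 h, 37 degrees C; CellTiter-Glo, luminescence. Data normalized, curve-fit.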
# MCF10A rereplic = induces DNA re-replication in MCF 10a normal breast cells; MCF 10A DNA re-replication, Hoechst nuclear intensity, 48 h; Potency, µM (top dose mostly 46.1 µM), without a hit: top-dose activity, positive = re-replication, usual class: activators; 2.9% of 350,000 active; note: potency is the fitted concentration of half-maximal effect; % of control where 0% means no effect; nearly all actives have a fitted effect of over 50% in size
# KCNH2 3.1 block = blocks the human KCNH2 3.1 channel isoform. U2OS KCNH2 3.1, thallium flux FluxOr; stronger effect = lower value. activity change, % (tested at about 1.8 µM). 0.95% of 340,000 active. AID 720553;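 active = maximum activity change below -70%; inconclusive = maximum activity change from -70% to -50%; inactive = maximum activity change above -50%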;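 note: thallium influx rate constant from kinetic fluorescence after stimulation buffer; % is set by controls: 0 for no effect and ±100 for the full control effect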
#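 Thallium flux via FluxOr fluorescence (Red40 quencher, 45 min loading) in U2OS cells virally expressing the KCNH2 3.1 isoform (1.77 x 10^8 /mL virus, overnight at 37 C). Rate constants from 2-min kinetic reads post-stimulation, normalised to positive and negative controls.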
# KCNH2 WT inh = inhibitors of human wildtype KCNH2 potassium channel; activity change, % at 1.84 µM; 0.37% of 340,000 active; U2OS, BacMam KCNH2, thallium flux FluxOr; stronger effect = lower value; Q12809;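 active = maximum activity change below -70%; inconclusive = maximum activity change between -70% and -50%; inactive = maximum activity change above -50%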; note: % is set by controls: 0 for no effect and ±100 for the full control effect
# Target sequence (Q12809 whole entry, looked up): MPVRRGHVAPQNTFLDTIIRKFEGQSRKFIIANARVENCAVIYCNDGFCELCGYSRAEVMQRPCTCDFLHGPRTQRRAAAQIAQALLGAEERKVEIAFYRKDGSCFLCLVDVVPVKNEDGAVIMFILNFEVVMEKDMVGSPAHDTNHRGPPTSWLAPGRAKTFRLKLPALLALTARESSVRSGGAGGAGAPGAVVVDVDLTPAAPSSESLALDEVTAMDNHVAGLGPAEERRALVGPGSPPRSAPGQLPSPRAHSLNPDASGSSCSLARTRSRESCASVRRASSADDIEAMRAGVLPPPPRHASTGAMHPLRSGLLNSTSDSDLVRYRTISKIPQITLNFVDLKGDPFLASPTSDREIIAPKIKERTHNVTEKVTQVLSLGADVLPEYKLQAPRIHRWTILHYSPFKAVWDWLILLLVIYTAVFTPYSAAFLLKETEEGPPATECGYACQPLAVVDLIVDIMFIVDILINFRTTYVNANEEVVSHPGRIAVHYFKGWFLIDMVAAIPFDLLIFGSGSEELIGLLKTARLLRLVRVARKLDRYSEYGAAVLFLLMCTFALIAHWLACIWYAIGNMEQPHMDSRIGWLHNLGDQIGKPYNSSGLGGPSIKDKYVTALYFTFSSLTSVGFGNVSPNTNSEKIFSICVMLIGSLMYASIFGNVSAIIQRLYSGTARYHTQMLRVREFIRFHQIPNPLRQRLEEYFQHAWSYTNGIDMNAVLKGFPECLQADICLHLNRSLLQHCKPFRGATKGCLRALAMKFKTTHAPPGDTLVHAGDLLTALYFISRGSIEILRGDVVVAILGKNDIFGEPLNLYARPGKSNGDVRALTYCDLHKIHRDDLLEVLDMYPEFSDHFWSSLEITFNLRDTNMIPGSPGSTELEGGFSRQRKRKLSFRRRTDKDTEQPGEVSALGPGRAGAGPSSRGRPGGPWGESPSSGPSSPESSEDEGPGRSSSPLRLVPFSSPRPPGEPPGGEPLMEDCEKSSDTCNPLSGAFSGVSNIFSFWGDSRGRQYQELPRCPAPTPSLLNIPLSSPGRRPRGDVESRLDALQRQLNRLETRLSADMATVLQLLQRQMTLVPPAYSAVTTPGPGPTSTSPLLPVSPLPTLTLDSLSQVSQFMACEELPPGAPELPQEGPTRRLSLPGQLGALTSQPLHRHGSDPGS
#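 U2OS cells were transduced with wild-type KCNH2 virus (2.03 x 10^8 / mL) for 4 h at room temperature, then cultured overnight at 37 C. Thallium flux was read with FluxOr dye. Rate constants were normalized to DMSO controls.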
# The depositor's hits bear a star; i = inactive; ? = inconclusive; / = no result shown; [ ] = remark or other dose. Most compounds without a hit are left out; they make up all but 7.6% or so of the library. Unless noted, calls come from the whole dose curve; as a rule, active = well fitted curve in the direction sought with a large enough effect; inconclusive = small, poorly fitted or top-dose-only effect, or another doubt; inactive = no such curve, though single readings can be large; an effect the other way counts as inactive or inconclusive.
SMILES,KB-3-1 cytotox,SW480 rerep,KB-V1 cytotox,MCF10A rereplic,KCNH2 3.1 block,KCNH2 WT inh
COc1ccc(CNCCC(c2ccccc2)c2ccc3c(c2)OCO3)cc1 (stereo not drawn),?,?,?,18µM*,-81*,-24
Clc1ccc(OCCN2CCN(c3ncnc4sccc34)CC2)cc1,?,3%,2.9µM*,8%,?,-17
CCOC(=O)C(=O)NCC(c1ccco1)S(=O)(=O)c1cccs1 (stereo not drawn),i,-32%,i,-6%,-9,0
CCn1cc(C2=NC(C)CO2)c2ccccc21 (stereo not drawn),i,4%,i,1%,-71*,-7
COc1cccc(/C=C/c2cnc3ccccc3n2)c1OC,i,/,i,/,/,/
C#CCCOC(=O)N1C2=NC(C(=O)OC)=C(C(=O)OC)[C@@H]3N(Cc4ccccc4)c4ccccc4[C@]23C[C@H]1C(=O)OC,i,-17%[9.22 µM],i,5%,-136*,-3
COc1cc(CC(=O)N(c2ccccc2)c2nc(C)cs2)cc(OC)c1OC,i,-17%,?,10%,-10,1
CC(C)CC(=O)/C=C/n1c(=S)oc2ccccc21,?,8.2µM*,?,3.7µM*,0,-8
CCCCc1c(-c2ccccc2OC)ncn1CCc1ccccc1OC,?,/,8.2µM*,/,/,/
COc1ccc(C(O)(c2ccccc2OC)C(CN2CCOCC2)c2ccccc2)cc1 (stereo not drawn),?,2%,21µM*,5%,-3,-7
CCc1ccc(NC(=O)c2nn(-c3ccc(OC)cc3)c(=O)c3c2c2ccccc2n3C)cc1,i,/,i,/,/,/
CCOc1ccccc1NC(=O)c1cc(C(=O)c2cc(Br)ccc2O)coc1=N,?,?,?,7.3µM*,20,-4
CCN(CC)c1nc(Nc2ccccc2)nc(Oc2ccc(C(=O)OC)cc2)n1,?,21µM*,?,?,-23,-21
Cc1cccc(N2CCN(C(=O)CCCn3c(=S)[nH]c4cc5c(cc4c3=O)OCO5)CC2)c1C,i,9%,3.7µM*,15%,8,-10
COc1ccccc1Nc1nc(N)nc(CN2CCCCC2)n1,i,-1%,i,0%,3,23
Cc1ccc2c(CN3CCN(Cc4ccc5c(c4)OCO5)CC3)cc(=O)oc2c1C,i,-3%,i,0%,-31,41
Cn1c(=O)c2c(n3c4ccccc4nc13)NC(=O)CC2c1ccccc1F (stereo not drawn),i,/,i,/,/,/
CC(C)(C)N(NC(=O)Nc1ccc(F)cc1)C(=O)c1ccccc1,i,-5%,i,8%,1,1
CCOc1ccc2cc(S(=O)(=O)n3ccnc3C)ccc2c1,i,-2%,i,-5%,-5,-3
COc1ccc(C2C3=C(CC(C)(C)CC3=O)Nc3nc(C)nn32)cc1OC (stereo not drawn),i,-3%,i,-5%,5,-3
O=C1c2cccc3c([N+](=O)[O-])ccc(c23)C(=O)N1O,i,?,i,21µM*,-30,-197*
O=S(=O)(c1ccc2nc(Cc3ccccc3)[nH]c2c1)N1CCOCC1,i,?,i,-3%,-43,25
COc1cc(NC(=S)NC2CC2)c(OC)cc1Cl,i,-2%,i,15%,-3,-8
CCOc1ccc(OCCCCN2CCCC2)cc1,i,0%,i,14%,8,-4
CC(=O)N1c2ccccc2C(=O)C1N1CCN(c2cc(Cl)ccc2C)CC1 (stereo not drawn),i,/,i,/,/,/
SMILES,KB-3-1 cytotox,SW480 rerep,KB-V1 cytotox,MCF10A rereplic,KCNH2 3.1 block,KCNH2 WT inh
COc1ccc(CCNC(=O)C2CCN(C(=O)c3ccc(Br)cc3)CC2)cc1OC,i,4%,i,-1%,-2,2
COc1ccccc1N1CCN(C/C(C)=C/c2ccccc2)CC1,i,-1%,?,4%,-98*,33
O=C(c1c(O)c2ccccc2oc1=O)C1CCCCC1,?,7%,15µM*,?,3,-2
Cc1ccc(C2c3c(-c4cc(C)ccc4O)n[nH]c3C(=O)N2Cc2ccco2)cc1 (stereo not drawn),i,/,?,/,/,/
Cc1ccc(NC(=S)N2CCSC2c2cccs2)cc1 (stereo not drawn),i,?,i,1%,2,2
COc1cc2[nH]c(C(=O)N3CCC(Cc4ccccc4)CC3)cc2c(OC)c1OC,i,-3%,i,18%,4,-6
O=C(NCCOc1ccccc1)c1ccc2n[nH]nc2c1,i,4.6µM*,?,4%,-1,-13
CN(C)CCC(c1ccccc1)c1ccccn1 (stereo not drawn),i,11%,i,-14%,-7,9
COc1ccccc1Nc1nc(N)nc(CN2CCN(c3ccccc3F)CC2)n1,i,-3%,i,?,-19,21
Nc1nc2c(ncn2[C@H]2C[C@H](O)[C@@H](CO)O2)c(=O)[nH]1,?,-4%,i,-43%,10,-13
COc1ccc(NC(=O)CSc2nnnn2C2CC3C=CC2C3)cc1 (stereo not drawn),i,-6%,i,-46%,-3,-81*
Cc1ccc(C)c(C(=O)NC(C)CCc2ccccc2)c1 (stereo not drawn),i,11%,i,2%,6,13
COc1ccc(S(=O)(=O)C(C#N)c2nc3ccccc3nc2N2CCCC(C)C2)cc1 (stereo not drawn),i,2%,i,12µM*,-7,7
O=S(=O)(c1ccc(F)cc1)c1snnc1-c1ccccc1,13µM*,52%,i,7.3µM*,21,3
CN1C(=O)/C(=C/c2ccccc2F)Sc2ccc(C(=O)N3CCCC3)cc21,i,1%,i,20%,7,-12
CC(=O)C1CCC2C3CC=C4N(C)C(=O)CCC4(C)C3CCC12C (stereo not drawn),i,0%,?,10%,-10,-2
CC(=O)NC(c1cc(Cl)c2cccnc2c1O)C1CC1 (stereo not drawn),i,1.3µM*,16µM*,?,/,/
CCCc1c(C(=O)N/N=C(\C)c2ccccn2)nnn1-c1nonc1N,5.8µM*,/,?,/,4,1
COc1cc(NS(=O)(=O)c2ccc(Br)cc2)c(OC)cc1NC(=O)c1ccco1,i,6%,8.2µM*,-1%,11,-21
COc1ccc(-c2nc(-c3ccc(NC(=O)c4ccc(Br)o4)cc3)no2)cc1OC,i,15%,i,2.6µM*,-6,-6
